MITF act – activators of MITF-driven TRPM1 promoter reporter, primary screen, cell-based, SK-MEL-5, luciferase, single point. SK-MEL-5 TRPM1-promoter luciferase, 24 h; % of positive control, neutral wells = 0. activation, % at 12.5 µM. 0.75% of 300,000 active. AID 588334, 2011;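 active = mean activation of at least 80% with every replicate also reaching 80%; inconclusive = mean reaches 80% but some replicate falls short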;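 also: 0% = neutral control wells and 100% = parthenolide positive control wells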
Wnt act – Wnt/beta-catenin pathway activators, primary screen, cell-based, plate reader, single point; 1.2% of 300,000 active; AID 743398, 2014; Wnt/beta-catenin reporter cell assay, activator; activation, % at 9.35 µM; in the data active = activation above about 30%, passing the limit was not always enough; inconclusive = no clear call, values can overlap the other calls;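 also: 0% = neutral control wells and 100% = positive control wells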
PHOSPHO1 block – PubChem AID 1565. Phosphoethanolamine/phosphocholine phosphatase (Homo sapiens), Q8TCT1. recombinant PHOSPHO1, absorbance phosphatase assay. inhibition, % at 13.3 µM. 1.1% of 290,000 active; in the data active = inhibition above about 60%
A3A deaminase – APOBEC3A ssDNA deaminase inhibitors, primary screen, selectivity assay for APOBEC3G inhibitor project, biochemical, FAM/TAMRA oligo cleavage fluorescence; DNA dC->dU-editing enzyme APOBEC-3A (Homo sapiens), P31941; recombinant A3A, FAM/TAMRA ssDNA deamination fluorescence; inhibition, % at 20 µM; 0.41% of 330,000 active; AID 493011, 2011;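 active = at least 40% inhibition at 20 µM here, with at most 30% in a related deaminase screen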;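 also: plate controls were A3A with DMSO for no effect and wells lacking A3A enzyme for full effect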
esBAF inh – Bmi1 luciferase reporter increase in mESCs, primary screen, esBAF inhibitor project, mouse ES cells, Bmi1 luciferase knock-in, single point. 24 h; 100% = twice the neutral-well signal. reporter increase, % at 12.5 µM. 2% of 350,000 active. AID 602393, 2012; in the data active = activation above about 40%; inconclusive = no clear call, values can overlap the other calls;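 also: 0% = median of the plate's neutral control wells and 100% = double that signal; a rise in the Bmi1 reporter signal indicates esBAF inhibition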
A3G deaminase – APOBEC3G DNA deaminase inhibitors, primary screen, biochemical, fluorescence, single-stranded DNA substrate, uHTS; recombinant A3G, ssDNA deamination FAM/TAMRA fluorescence; inhibition, % at 20 µM; 0.28% of 330,000 active; AID 493012, 2011;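 active = inhibition of at least 40% at 20 µM, with no more than 30% in the related APOBEC3A deaminase screen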;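 also: plate controls were DMSO wells with A3G for no effect and wells lacking A3G enzyme for full effect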
Target sequence (Q9HC16 whole entry, looked up): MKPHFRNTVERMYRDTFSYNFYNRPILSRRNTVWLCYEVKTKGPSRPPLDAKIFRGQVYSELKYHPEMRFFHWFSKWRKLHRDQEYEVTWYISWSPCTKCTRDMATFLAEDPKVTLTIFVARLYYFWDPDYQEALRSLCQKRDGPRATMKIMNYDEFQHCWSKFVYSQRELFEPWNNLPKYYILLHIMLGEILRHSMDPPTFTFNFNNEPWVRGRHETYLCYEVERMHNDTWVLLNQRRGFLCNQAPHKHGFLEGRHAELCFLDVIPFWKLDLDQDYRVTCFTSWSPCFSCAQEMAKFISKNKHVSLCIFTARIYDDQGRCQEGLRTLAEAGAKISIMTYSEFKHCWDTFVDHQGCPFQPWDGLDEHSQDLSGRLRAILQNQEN
APOBEC3A confirm – APOBEC3A deaminase inhibitors, retest, confirmation, selectivity assay for APOBEC3G inhibitor project, biochemical, single concentration, fluorescence readout; recombinant A3A, ssDNA deaminase UDG fluorescence assay; shares compounds with A3A deaminase; inhibition, % at 20 µM; AID 493151, 2011; 63% of 1,400 active;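 active = inhibition reaching a set limit, 80% of the first screen's cutoff, at 20 µM in any replicate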;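 also: plate controls were DMSO wells with A3A for no effect and wells lacking A3A enzyme for full effect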
UDG ctr A3A – E. coli UDG inhibitors, confirmation, counter-screen for APOBEC3A inhibitor project, biochemical, single concentration, fluorescence, FAM/TAMRA oligo. UDG counterscreen, FAM/TAMRA uracil oligo fluorescence. 1,000 tested, under 10 active. shares compounds with A3A deaminase. inhibition, % at 20 µM; call rule not given here
* marks the source's active call; other numbers are inactive results; ? = inconclusive; / = not tested or not shown; ! = a repeat was not active. Most compounds without a hit are left out; they make up all but 3.6% or so of the library.

SMILES	MITF act	Wnt act	PHOSPHO1 block	A3A deaminase	esBAF inh	A3G deaminase	others
O=C(Cc1ccncc1)N1CCCCN2[C@H](CO)[C@H](c3ccc(C#Cc4ccccc4F)cc3)[C@@H]2C1	/	/	/	/	3	/
C[C@H]1CN([C@@H](C)CO)C(=O)CCCn2cc(nn2)CO[C@H]1CN(C)C(=O)Oc1ccc2ccccc2c1	/	/	/	/	9	/
Cn1c[n+](C)cc1C(O)c1ccccc1 (centres undefined)	2	-8	96*!	60*	-4	17	APOBEC3A confirm=51*;UDG ctr A3A=-3
O=C(c1ccc2c3c(cccc13)CC2)C1CCCN(CC2CC2)C1 (centres undefined)	23	-3	60*	5	-4	-5
O=C1NC(=S)NC(=O)C1=Cc1ccc(OCc2ccccc2)cc1	50	6	/	/	44*	/
COc1cc(/C=N/NP(=S)(c2ccccc2)c2ccccc2)ccc1O	-1	/	29	4	-8	-2
COC(=O)[C@@H]1[C@@H](CO)[C@@H]2Cn3c(ccc(-c4ccccc4F)c3=O)[C@H]1N2C(C)=O	/	/	/	/	-2	/
CC1CCCC(C2(O)C(=O)Nc3ccccc32)C1=O (centres undefined)	-15	/	34	68*	-11	10	APOBEC3A confirm=74*;UDG ctr A3A=-2
CCOC(=O)C1CCN(/C=C2\C(=O)NC(=S)N(CC)C2=O)CC1	9	13	62*	0	/	-4
COC(=O)[C@H]1[C@H](CO)[C@H]2Cn3c(ccc(-c4cccnc4)c3=O)[C@@H]1N2S(=O)(=O)c1ccccc1F	/	/	/	/	-1	/
CN1C2CCC1CC(OC(=O)c1ccc(Cl)cc1)C2 (centres undefined)	4	-2	9	-5	-7	-7
CCOP(=O)(OCC)C1(O)C(=O)Nc2ccccc21 (centres undefined)	-11	/	-5	3	/	-4
CCCC[N+]12CCC(CC1)C(C(=O)c1cccs1)C2 (centres undefined)	-1	/	-65	67*	/	22	APOBEC3A confirm=78*;UDG ctr A3A=2
O=C(O)[C@H]1[C@H](CO)[C@H]2Cn3c(ccc(-c4cccnc4)c3=O)[C@@H]1N2S(=O)(=O)c1ccccc1F	/	/	/	/	-9	/
O=C1c2ccccc2-c2cccc3cccc1c23	36	16	/	/	?	/
COC(=O)[C@@H]1[C@@H](CO)[C@@H]2Cn3c(ccc(/C=C/c4ccccc4)c3=O)[C@H]1N2C(=O)C1CCC1	/	/	/	/	-1	/
Oc1ccc(/C=N/NP(=S)(c2ccccc2)c2ccccc2)cc1	/	0	83*	0	-2	29
COC(=O)[C@H]1[C@H](CO)[C@H]2Cn3c(ccc(-c4ccccc4OC)c3=O)[C@@H]1N2Cc1ccccc1	/	/	/	/	3	/
O=C1c2ccccc2-c2cc3ccccc3cc21	33	46*	/	/	/	/
FC(F)(F)c1ccc2c(c1)N(CCCN1CCN(CCCl)CC1)c1ccccc1S2	-36	/	64*	-2	/	-3
CN(C)C(=O)[C@H]1[C@H](CO)[C@H]2Cn3c(cccc3=O)[C@@H]1N2CC1CC1	/	/	/	/	-5	/
CCOC(=O)C1CCN(/C=C2/C(=O)NC(=S)N(c3cccc(OC)c3)C2=O)CC1	-4	-1	-25	-2	/	0
COc1ccc(-c2cc(=NCC(=O)O)c3ccccc3o2)cc1	11	/	24	-1	47*	-4

Bioassay records as filed in PubChem BioAssay.
